Over roughly 33,000 sequences, “E-score (-0.5 to 0.5)” has its median near -0.041; the highest 2% begin near 0.37. The sample holds the highest values, similar sequences and a random draw of the others, so the mix is not that of the screen.
Target: T1, Ecm22 (UniProt Q05958)
T1 sequence: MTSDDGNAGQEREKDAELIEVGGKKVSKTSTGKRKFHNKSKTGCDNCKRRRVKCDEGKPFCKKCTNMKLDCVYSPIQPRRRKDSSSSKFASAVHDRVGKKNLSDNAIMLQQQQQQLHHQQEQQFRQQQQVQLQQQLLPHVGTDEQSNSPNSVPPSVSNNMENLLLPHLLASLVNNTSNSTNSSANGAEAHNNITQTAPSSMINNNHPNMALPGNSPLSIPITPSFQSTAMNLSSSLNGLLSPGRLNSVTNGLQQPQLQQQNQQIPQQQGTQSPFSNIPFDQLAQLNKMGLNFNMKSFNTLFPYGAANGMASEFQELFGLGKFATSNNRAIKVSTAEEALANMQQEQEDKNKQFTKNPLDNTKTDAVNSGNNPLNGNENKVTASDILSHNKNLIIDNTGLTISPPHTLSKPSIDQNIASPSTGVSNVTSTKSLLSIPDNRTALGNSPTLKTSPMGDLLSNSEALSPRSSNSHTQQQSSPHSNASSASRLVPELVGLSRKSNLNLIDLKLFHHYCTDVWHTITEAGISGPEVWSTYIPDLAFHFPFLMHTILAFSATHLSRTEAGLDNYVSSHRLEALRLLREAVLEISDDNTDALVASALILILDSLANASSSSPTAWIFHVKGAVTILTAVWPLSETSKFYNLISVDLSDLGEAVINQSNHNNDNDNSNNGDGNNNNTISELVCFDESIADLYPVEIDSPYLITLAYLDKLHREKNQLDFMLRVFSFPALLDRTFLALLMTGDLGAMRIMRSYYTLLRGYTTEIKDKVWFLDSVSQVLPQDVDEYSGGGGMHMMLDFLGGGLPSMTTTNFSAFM
Experiment: PBM E-score (8-mer binding enrichment) (E-score (-0.5 to 0.5)); higher = stronger / more preferred TF binding
Details: protein concentration: 200 nM; construct: GST-full length
Method: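 Universal 'all 10-mer' protein binding microarrays (Agilent AMADID 015681) probed with GST-tagged S. cerevisiae TFs (full-length or DBD) made by in vitro transcription/translation (PURExpress), about 100-200 nM. Bound TF was detected with fluorescent anti-GST. Each ungapped 8-mer (which stands for itself and its reverse complement) is scored by the PBM enrichment score (E-score), a modified Wilcoxon-Mann-Whitney statistic from -0.5 to +0.5, computed with the Universal PBM Analysis Suite. Scale: above 0.35 generally sequence-specific binding.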

Sequence	PBM E-score
AGGGACGG	-0.256
GTAGGGGA	-0.206
CATTCGCA	0.0842
AAACGCTG	0.0348
CAAAAGGG	-0.181
CGGCACGA	0.176
CCCGCTGA	-0.32
TGTTCTAA	-0.023
ATATCAAC	-0.103
ACTCGTCA	0.0424
ATCGTAAG	0.308
CAGTACGG	0.27
GCGTAACA	0.00254
GCGAAGCA	0.0616
GAACCGTA	0.248
CCTTTAAG	-0.259
ATGTTACA	-0.0708
CACGAAGA	0.226
ATGTACGA	0.477
CGTACCAC	0.446
CCCTCTCC	-0.358
ATAAGCGA	0.332
CGTACAAG	0.416
ATTGACTC	-0.0667
GTATAAAA	0.335

Sequence	PBM E-score
CACGTAAA	0.106
ACTCCGGC	0.0584
AACGACAT	0.434
CCACGTTA	0.0599
CACTGTCG	0.109
GGCTCGTA	0.479
ATACGAAG	0.466
TAGAACTA	-0.0234
GCCTAGCA	-0.213
TCCGAGAA	0.265
CTGCGGGC	-0.163
TATACGGA	0.439
ATCTCGTA	0.466
CGAAATCG	0.111
CACGTATG	0.0729
CTCGTATC	0.478
AAGAACGG	0.243
GATGAGGA	-0.0394
AGACATTG	-0.268
GAAGTGTC	-0.055
TCGTAAAA	0.476
AATACGTC	0.0846
CGTATATC	0.439
GATCCACA	-0.13
CCTTACTA	0.0754

Sequence	PBM E-score
ACAGACCA	-0.0504
GCCTGAAA	-0.139
ATCTCGTC	0.158
CGACTGAA	0.163
AGACGGGG	-0.0581
CGTAAATC	0.349
AATGGAAA	-0.198
CACGACTA	-0.0786
AATACGGC	0.268
AAGTCGTG	-0.0717
CTACGATA	0.311
CCGTATAC	0.456
ATATTTAA	0.0866
ACAGCACC	-0.276
ACGTTCCC	0.269
CGAAAATC	0.162
TACGTTCA	0.276
CTCCACAG	-0.248
GCCGAGAC	-0.0241
CCGGAGGA	-0.171
ACGAGCCG	0.389
AGTACGTA	0.283
GCCGTAGC	0.163
ACGAGTAA	0.396
CGTTCCTA	0.439

Sequence	PBM E-score
CACGAAGC	0.0604
GGACGTAC	0.126
GACGTAGA	-0.0256
CTATACTC	0.0609
AGCGCACG	0.097
ACGTACCG	0.301
AGCCGGAA	-0.0725
CACCGTAC	0.4
CATCAGCC	-0.121
CTGCGGGA	-0.163
AAATCTGA	-0.168
CCACTCCG	0.019
GCTCTAGA	-0.226
ATACGAGG	0.488
ACGCATAA	0.0983
CCGTCTTC	-0.175
CAACGATG	0.207
ATATACAA	0.0401
AACGGTTA	0.27
ACGGTAGC	-0.00152
AGTTTATC	0.0904
CGCTACAA	0.0321
CTGTTCCA	-0.186
GCTTTTGA	-0.115
ACCTCGTC	0.17

Sequence	PBM E-score
GCTTACTA	-0.087
ACGACTCA	0.238
TAATACTA	0.114
ACATTTGA	-0.158
AATGTACG	0.331
AACTAACG	0.141
ATGAGAGA	-0.0934
CACGACCA	0.0103
CGGCGACG	0.0233
ATGCGAGA	0.302
CGTAGCTC	0.32
GCCACAAC	-0.055
CTTTATAC	0.23
CCACGAAA	-0.0672
ACGAGGGG	0.365
ACTCCATA	-0.195
AACGATAC	0.389
CTTTCGGA	0.0148
ATATACTG	0.0789
AGTATAGC	0.0261
CGTTTGGA	0.366
CACCAATA	-0.0897
CCGCTTAA	0.291
AGATGGCG	-0.102
GAGAACCA	-0.098

Sequence	PBM E-score
ACGGAATG	0.0826
AACGATAT	0.408
ACTGCTGA	-0.19
GAAACGAC	0.41
TAATCATA	-0.0103
AGGGAACG	0.465
AAACGGGG	0.361
AGTTCCTA	0.102
CTCGTTCA	0.47
AAACGGCT	0.259
TGTAAACA	-0.0145
CATACGTA	0.288
AAGTGCAA	-0.0854
CGACCGCC	0.137
ACGAACGC	0.362
ATCGTTGG	-0.0634
CGCTCGTC	0.168
CGCATGCG	0.0792
CCGCTATC	0.0478
ACGGTAAC	0.151
AAACCGTA	0.27
AAGAGGTG	-0.0239
CCGACGCA	0.00712
CTACTTCC	0.0408
AGATACTG	-0.0213

Sequence	PBM E-score
AGGAGCCG	-0.0656
CTCGCTCC	0.405
ATTCTAAC	-0.0713
GGGTCCTA	-0.218
CGCAGAAG	0.00639
AACGATTC	0.377
CGCCAGTC	0.014
AATTTGCT	-0.0782
TGCACAAA	-0.22
ACCTCTAG	-0.137
ACCTGGCT	-0.059
ACACGATC	0.0695
ATCTCACG	-0.0833
CAAGTGCA	-0.24
GTATGAAC	0.234
CCTATACG	0.465
ACTCGTAT	0.479
GAACCCGC	0.0274
CCCGTTGC	0.111
CGTTCGTA	0.461
ATCCCAGC	-0.0508
CGTATAAC	0.473
CGTTCCAC	0.405
